Test results published in the supplement of paper PMC8728848.
The sample as a whole holds a higher share of the strongest signals than the screen did.

Assays:
Assay in all cases: glycan array binding signal (z-score within array); higher = stronger binding
Settings in all cases: glycan notation: IUPAC condensed, linker removed
GalNAc(a1-3)GalNAc = biological target: GalNAc(a1-3)GalNAc
Method in brief: (§1)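 Glycan array binding is given as a within-array Z-score, which can be read as non-binding when negative. The arrays, 3228 of them, came from the Consortium for Functional Glycomics database and were retained only where the protein sequence was available. Z-scores were averaged across arrays of the same protein sequence at different concentrations or buffers and across linkers.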

GalNAc6S(b1-4)GlcNAc = biological target: GalNAc6S(b1-4)GlcNAc
Method in brief: as §1

Glc(b1-6)Glc = biological target: Glc(b1-6)Glc
Method in brief: as §1

[1] = biological target: GlcNAc(a1-3)Gal(b1-4)GlcNAc
Method in brief: as §1

[2] = biological target: GlcNAc(a1-4)Gal(b1-4)GlcNAc(b1-3)Gal(b1-4)GlcNAc(b1-3)Gal(b1-4)GlcNAc
Method in brief: as §1

[3] = biological target: GlcNAc(a1-4)Gal(b1-4)GlcNAc(b1-3)Gal(b1-4)[Fuc(a1-3)]GlcNAc(b1-3)Gal(b1-4)[Fuc(a1-3)]GlcNAc
Method in brief: as §1

[4] = biological target: GlcNAc(b1-2)Man(a1-3)[GlcNAc(b1-2)Man(a1-6)]Man(b1-4)GlcNAc(b1-4)GlcNAc
Method in brief: as §1

[5] = biological target: GlcNAc(b1-3)Gal(b1-4)GlcNAc(b1-3)Gal(b1-4)GlcNAc(b1-3)Gal(b1-4)GlcNAc(b1-2)Man(a1-3)[GlcNAc(b1-3)Gal(b1-4)GlcNAc(b1-3)Gal(b1-4)GlcNAc(b1-3)Gal(b1-4)GlcNAc(b1-2)Man(a1-6)]Man(b1-4)GlcNAc(b1-4)GlcNAc
Method in brief: as §1

[6] = biological target: GlcNAc(b1-3)Gal(b1-4)GlcNAc(b1-3)Gal(b1-4)GlcNAc(b1-3)Gal(b1-4)GlcNAc(b1-3)Gal(b1-4)GlcNAc(b1-2)[GlcNAc(b1-3)Gal(b1-4)GlcNAc(b1-3)Gal(b1-4)GlcNAc(b1-3)Gal(b1-4)GlcNAc(b1-3)Gal(b1-4)GlcNAc(b1-6)]Man(a1-6)[GlcNAc(b1-3)Gal(b1-4)GlcNAc(b1-3)Gal(b1-4)GlcNAc(b1-3)Gal(b1-4)GlcNAc(b1-3)Gal(b1-4)GlcNAc(b1-2)Man(a1-3)]Man(b1-4)GlcNAc(b1-4)[Fuc(a1-6)]GlcNAc
Method in brief: as §1

[7] = biological target: GlcNAc(b1-3)Gal(b1-4)GlcNAc(b1-3)[GlcNAc(b1-3)Gal(b1-4)GlcNAc(b1-3)]GalNAc
Method in brief: as §1

Kdn(a2-3)Gal(b1-3)GlcNAc = biological target: Kdn(a2-3)Gal(b1-3)GlcNAc
Method in brief: as §1

Kdn(a2-3)Gal(b1-4)GlcNAc = biological target: Kdn(a2-3)Gal(b1-4)GlcNAc
Method in brief: as §1

[8] = biological target: Man(a1-3)[Man(a1-6)]Man(a1-6)[Man(a1-3)]Man(b1-4)GlcNAc(b1-4)GlcNAc
Method in brief: as §1

[9] = biological target: Neu5Ac(a2-3)Gal(b1-3)GlcNAc(b1-6)GalNAc
Method in brief: as §1

[10] = biological target: Neu5Ac(a2-3)Gal(b1-3)[Fuc(a1-4)]GlcNAc
Method in brief: as §1

[11] = biological target: Neu5Ac(a2-3)Gal(b1-4)[Fuc(a1-3)]GlcNAc
Method in brief: as §1

[12] = biological target: Neu5Ac(a2-3)Gal(b1-4)[Fuc(a1-3)]GlcNAc(b1-3)Gal(b1-4)GlcNAc
Method in brief: as §1

[13] = biological target: Neu5Ac(a2-6)Gal(b1-4)GlcNAc(b1-2)Man(a1-3)[GlcNAc(b1-4)][Neu5Ac(a2-6)Gal(b1-4)GlcNAc(b1-2)Man(a1-6)]Man(b1-4)GlcNAc(b1-4)GlcNAc
Method in brief: as §1

[14] = biological target: Neu5Ac(a2-6)Gal(b1-4)GlcNAc(b1-2)Man(a1-3)[Man(a1-6)]Man(b1-4)GlcNAc(b1-4)GlcNAc
Method in brief: as §1

[15] = biological target: Neu5Ac(a2-6)Gal(b1-4)GlcNAc(b1-2)Man(a1-6)Man(b1-4)GlcNAc(b1-4)GlcNAc
Method in brief: as §1

[16] = biological target: Neu5Ac(a2-6)Gal(b1-4)GlcNAc(b1-2)[Neu5Ac(a2-6)Gal(b1-4)GlcNAc(b1-4)]Man(a1-3)[GlcNAc(b1-4)][Neu5Ac(a2-6)Gal(b1-4)GlcNAc(b1-2)[Neu5Ac(a2-6)Gal(b1-4)GlcNAc(b1-6)]Man(a1-6)]Man(b1-4)GlcNAc(b1-4)GlcNAc
Method in brief: as §1

[17] = biological target: Neu5Ac(a2-6)Gal(b1-4)GlcNAc(b1-2)[Neu5Ac(a2-6)Gal(b1-4)GlcNAc(b1-4)]Man(a1-3)[GlcNAc(b1-4)][Neu5Ac(a2-6)Gal(b1-4)GlcNAc(b1-4)Man(a1-6)]Man(b1-4)GlcNAc(b1-4)GlcNAc
Method in brief: as §1

[18] = biological target: Neu5Ac(a2-6)GlcNAc(b1-4)GlcNAc(b1-4)GlcNAc
Method in brief: as §1

[19] = biological target: Neu5Ac(a2-8)Neu5Ac(a2-3)[GalNAc(b1-4)]Gal(b1-4)Glc
Method in brief: as §1

[20] = biological target: Neu5Ac9Ac(a2-3)Gal(b1-3)GlcNAc
Method in brief: as §1

[21] = biological target: Neu5Gc(a2-3)Gal(b1-3)GlcNAc
Method in brief: as §1

B1: MXA PilAct-eGFP (Myxococcus xanthus), Q59589 (protein)
chain: MRVSRFNPRNRGFTLIELMIVVAIIGILAAIAIPNFIKFQARSKQSEAKTNLKALYTAQKSFFSEKDRYSDFANEIGFAPERGNRYGYRVSAAAGDCEVRNAADLPVPAAGVPCISNDSFRFGANSAIDDPTPVVARFVPQGAAGWNTTLGVQPTIADCPNCNFFAGARGNADNEATFDDWVIAGFEGSGQVGPCSEAGNVASGTPYNTRNDVACDGAAQ
**Q.** How did the “glycan array binding signal (z-score)” value (GalNAc(a1-3)GalNAc) turn out when B1 was run?
**A.** Its value is -1.12.

**Q.** And the “glycan array binding signal (z-score)” value (GalNAc6S(b1-4)GlcNAc)?
**A.** Its value is 0.26.

**Q.** What about the “glycan array binding signal (z-score)” value (Glc(b1-6)Glc) of the same binder?
**A.** The value was 1.37.

**Q.** What about the “glycan array binding signal (z-score)” value [1] of the same binder?
**A.** The value was -0.245.

**Q.** What about the “glycan array binding signal (z-score)” value [2] of the same binder?
**A.** The value was 0.596.

**Q.** What about the “glycan array binding signal (z-score)” value [3] of the same binder?
**A.** Its value is 1.45.

**Q.** And the “glycan array binding signal (z-score)” value [4]?
**A.** The value was 0.002.

**Q.** What about the “glycan array binding signal (z-score)” value [5] of the same binder?
**A.** Its value is 3.99.

**Q.** What about the “glycan array binding signal (z-score)” value [6] of the same binder?
**A.** Its value is 3.85.

**Q.** What about the “glycan array binding signal (z-score)” value [7] of the same binder?
**A.** The value was -0.168.

**Q.** And the “glycan array binding signal (z-score)” value (Kdn(a2-3)Gal(b1-3)GlcNAc)?
**A.** Its value is 0.462.

**Q.** And the “glycan array binding signal (z-score)” value (Kdn(a2-3)Gal(b1-4)GlcNAc)?
**A.** The value was -0.846.

**Q.** And the “glycan array binding signal (z-score)” value [8]?
**A.** The value was -0.784.

**Q.** What about the “glycan array binding signal (z-score)” value [9] of the same binder?
**A.** The value was -0.507.

**Q.** What about the “glycan array binding signal (z-score)” value [10] of the same binder?
**A.** The value was -0.236.

**Q.** What about the “glycan array binding signal (z-score)” value [11] of the same binder?
**A.** Its value is -0.025.

**Q.** What about the “glycan array binding signal (z-score)” value [12] of the same binder?
**A.** The value was -0.9.

**Q.** And the “glycan array binding signal (z-score)” value [13]?
**A.** Its value is -1.03.

**Q.** And the “glycan array binding signal (z-score)” value [14]?
**A.** The value was 3.09.

**Q.** And the “glycan array binding signal (z-score)” value [15]?
**A.** The value was 2.91.

**Q.** And the “glycan array binding signal (z-score)” value [16]?
**A.** Its value is -0.369.

**Q.** What about the “glycan array binding signal (z-score)” value [17] of the same binder?
**A.** The value was -0.544.

**Q.** What about the “glycan array binding signal (z-score)” value [18] of the same binder?
**A.** The value was -0.645.

**Q.** What about the “glycan array binding signal (z-score)” value [19] of the same binder?
**A.** The value was 3.6.

**Q.** And the “glycan array binding signal (z-score)” value [20]?
**A.** The value was 4.29.

**Q.** What about the “glycan array binding signal (z-score)” value [21] of the same binder?
**A.** The value was 0.057.
